Compound activity (PubChem)
N-glyco inh: N-linked glycosylation inhibition; D54 ERlucT glycosylation luciferase reporter, 24 h; percent of 100 nM tunicamycin response; reporter increase, % at 12.5 µM; 360,000 compounds, 0.23% hits; AID 588692;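 active = mean luciferase reporter signal, scaled so untreated is 0 and the glycosylation-blocking control 100, at or above a set limit in every replicate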;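 also: luciferase carries N-glycosylation sites so blocking glycosylation raises the light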
Pemphigus Ab inh: inhibitors of pemphigus antibody binding to human desmoglein-3 | P32926 | DSG3-coupled beads, scFv-anti-DSG3-GFP binding, flow cytometry; active compounds read low | binding (percent of control), % at 10 µM | 310,000 compounds, 0.48% hits;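 active = binding more than 3 SD below its plate's average and above zero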;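 also: hits lower antibody fragment binding to DSG3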
Target sequence (P32926 whole entry, looked up, the tested form may be a part): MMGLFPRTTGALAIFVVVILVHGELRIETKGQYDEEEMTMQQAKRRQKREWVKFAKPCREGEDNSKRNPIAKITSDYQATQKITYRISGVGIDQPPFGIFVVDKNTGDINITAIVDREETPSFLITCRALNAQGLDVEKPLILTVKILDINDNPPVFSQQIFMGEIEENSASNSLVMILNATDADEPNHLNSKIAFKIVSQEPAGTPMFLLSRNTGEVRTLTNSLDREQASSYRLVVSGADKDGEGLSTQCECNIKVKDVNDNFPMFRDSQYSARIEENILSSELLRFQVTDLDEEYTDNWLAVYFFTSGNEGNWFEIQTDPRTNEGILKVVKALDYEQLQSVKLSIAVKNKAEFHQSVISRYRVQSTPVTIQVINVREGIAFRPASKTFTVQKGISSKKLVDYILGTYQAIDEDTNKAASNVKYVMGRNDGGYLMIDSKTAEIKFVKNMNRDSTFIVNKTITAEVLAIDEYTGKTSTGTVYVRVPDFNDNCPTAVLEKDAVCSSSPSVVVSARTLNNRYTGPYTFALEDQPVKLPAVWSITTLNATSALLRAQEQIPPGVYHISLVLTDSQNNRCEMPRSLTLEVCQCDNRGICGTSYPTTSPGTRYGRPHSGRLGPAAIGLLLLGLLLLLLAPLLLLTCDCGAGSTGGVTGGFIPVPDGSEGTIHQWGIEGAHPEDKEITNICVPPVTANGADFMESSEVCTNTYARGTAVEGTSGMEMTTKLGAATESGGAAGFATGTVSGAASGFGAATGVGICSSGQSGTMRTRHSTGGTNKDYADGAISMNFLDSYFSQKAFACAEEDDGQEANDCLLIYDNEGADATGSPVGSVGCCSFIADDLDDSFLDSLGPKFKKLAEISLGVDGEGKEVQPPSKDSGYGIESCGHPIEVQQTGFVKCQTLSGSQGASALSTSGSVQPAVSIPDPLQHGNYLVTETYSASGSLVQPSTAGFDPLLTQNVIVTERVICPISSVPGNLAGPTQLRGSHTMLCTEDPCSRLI
ATG4B inhibitor: blocks human ATG4B protease cleavage of LC3 substrate. inhibition, % at 8.33 µM. Q9Y4P1. ATG4B cleavage of LC3-PLA2, NBD-HPC fluorescence, 1 h. 340,000 compounds, 0.51% hits; in the data active = inhibition above about 40%
Vif inh: blocks HIV Vif function. HEK293T cells, Vif self-association by quenched fluorescence, imaging, 24 h. inhibition, % at 7.49 µM. 340,000 compounds, 0.35% hits; in the data active = inhibition above about 50%, passing the limit was not always enough
CaV13 ICDI inh: Disruptors of the CACNA1D IQ motif to Ca2+-dependent inactivation inhibitor domain association, primary screening, Förster resonance energy transfer in intact living …. HEK cells, CFP/YFP FRET ICDI-IQ, plate reader, 10 min; percent FRET-ratio fall versus neutral wells. inhibition, % at 12.3 µM. 340,000 compounds, 0.098% hits;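 active = mean replicate inhibition of at least 30% and at least 1% of replicates passing that level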
NSD2 inh: inhibitors of human histone methyltransferase NSD2; O96028; NSD2 peptide methylation, AlphaScreen, 120 min; inhibition, % at 12.5 µM; 310,000 compounds, 0.54% hits
ATG4B conf: confirmation of human ATG4B inhibitors | shares compounds with ATG4B inhibitor | AID 504757 | ATG4B protease fluorescent substrate cleavage assay | 320 compounds, 92% hits | inhibition, % at 8.33 µM; in the data active = inhibition above about 39%
PLA2 ctr: inhibits human PLA2, flagging false ATG4B inhibitors; shares compounds with ATG4B inhibitor; purified PLA2, NBD-C6-HPC fluorescence, 45 min; inhibition, % at 8.33 µM; 1,600 compounds, 66% hits
A number is an active result; - = inactive; ? = inconclusive; . = no result shown. An excerpt weighted towards active compounds, which were near 1.9% of everything screened. Rule as the data show it, unless noted: active = inhibition above about 50%; inactive = the rest.

SMILES	N-glyco inh	Pemphigus Ab inh	ATG4B inhibitor	Vif inh	CaV13 ICDI inh	NSD2 inh	PLA2 ctr	others
Cc1cc(C)cc(Oc2coc3cc(OC(=O)c4cccs4)ccc3c2=O)c1	-	-	-	-	-	-	.
CCOc1ccc(N2C(=O)CN=C2Nc2ccccc2F)cc1	-	-	-	-	.	-	.
O=c1cc(-c2ccccc2Cl)oc2c(NS(=O)(=O)c3cc(Cl)cc(Cl)c3O)ccc(O)c12	-	-	101	.	.	.	103
Cc1ccc(S(=O)(=O)NCCc2cc3ccc(C)cc3[nH]c2=O)cc1	-	-	-	-	-	-	.
Fc1ccccc1CNc1ccc(Cl)cc1	-	-	-	-	-	.	.
CN(C)S(=O)(=O)c1ccc(NC(=O)c2cc(-c3cccs3)nc3ccccc23)cc1	-	-	-	-	-	-	.
C=CCNC(=O)c1nc2ccccc2s1	-	-	-	?	-	-	.
O=C(c1ccc2c(=O)n(C3CCCC3)c(=S)[nH]c2c1)N1CCc2ccccc21	-	.	54	-	-	-	77
Nc1c(-c2ccccc2)c(CSc2nc3ccccc3[nH]2)nn1-c1cccc(Cl)c1	-	.	43	-	-	-	58
COc1ccc(-c2cc(-c3ccccc3)nc(SC(C)C(=O)O)c2C#N)cc1 (stereo not drawn)	-	-	-	-	-	-	.
COc1ccc(OC)c(-c2csc(NC(=O)c3ccccc3F)n2)c1	-	-	-	-	-	-	.
COc1ccc(N=C2S/C(=C\c3ccc(OC(C)C(=O)O)c(OC)c3)C(=O)N2CCc2c[nH]c3ccccc23)cc1 (stereo not drawn)	-	-	58	-	-	-	65
C#CCOCCOCCOCCNc1nc(N2CCN(C(=O)CCCCCCCCCCNC(=O)[C@H](CCCCN)n3cc(C[C@@H](C)CC)nn3)CC2)nc(N2CCN(C(=O)CCCCCCCCCCNC(=O)[C@H](CCCCN)n3cc(C[C@@H](C)CC)nn3)CC2)n1	-	-	80	-	.	.	78
CC(C)C[C@H](NC(=O)OC(C)(C)C)C(=O)N/N=C/C1=Cc2ccccc2OC1C (stereo partly drawn)	-	-	42	-	-	-	-	ATG4B conf=69
O=C(NC1CCCC1)c1ccccc1OCc1ccccc1	-	-	66	-	-	-	73
CC1(C)COC(=S)N1CCC#N	-	-	-	-	-	-	.
Oc1ccc(/C=N/N(Cc2ccccc2)c2ccccc2)c(O)c1O	-	-	56	-	-	-	75
O=S(=O)(Nc1ncnc2sc3c(c12)CCC3)c1ccc2ccccc2c1	-	.	41	-	.	.	56
O=C(Nn1cnnc1)c1ccccc1Cl	-	-	-	.	-	-	.
C=CC(=O)Nc1cccc(Nc2nc(N[C@H]3CC[C@H](N(C)C)CC3)nc3c2ncn3C(C)C)c1	-	-	-	-	.	.	.
COC1=C/C(=C/c2c(N)n3nc(CC(=O)N4CCCC4)sc3nc2=O)C=CC1=O	-	?	-	-	-	-	.
CCOC(=O)C(=NC(C)CC)NNc1cccc(C(F)(F)F)c1 (stereo not drawn)	-	-	40	-	-	-	-
Cc1[nH]c2c(C)cccc2c1CC(=O)O	-	-	-	-	-	-	.
COc1ccc(C2C(C#N)=C(N)Oc3cc(N)ccc32)cc1 (stereo not drawn)	-	-	-	-	-	-	.
CC(C)C(Sc1nc(-c2ccccc2)cc(-c2ccccc2)c1C#N)C(=O)O (stereo not drawn)	-	-	46	-	-	-	-	ATG4B conf=61
SMILES	N-glyco inh	Pemphigus Ab inh	ATG4B inhibitor	Vif inh	CaV13 ICDI inh	NSD2 inh	PLA2 ctr	others
O=C(NCc1ccccc1)c1ccc2nc(-c3ccco3)c(-c3ccco3)nc2c1	-	-	44	.	-	.	-
O=[N+]([O-])c1cc2oc3c(c2c(C=NCc2ccccc2)c1O)CCCC3	-	-	76	.	-	-	-	ATG4B conf=48
O=C1NC(c2cccc3ccccc23)Nc2ccc(Cl)cc21 (stereo not drawn)	-	-	43	-	-	-	59
CCCCNC(=O)C[C@@H]1C[C@@]2(C(=O)OCC)CCC=C2N(Cc2ccc(Cl)cc2Cl)C1=O	.	.	.	.	-	.	.
Cc1ccc(NC(=O)[C@H]2CC(=O)O[C@@H]2c2ccccc2)cc1C	.	.	.	.	.	-	.
C[C@H](NC(=O)c1nc[nH]c1C(=O)N[C@@H](Cc1ccccc1)C(=O)OC(C)(C)C)C(=O)OC(C)(C)C	-	-	-	-	-	.	.
O=C(O)c1cccc(NC(=S)N/N=C/c2ccccc2OCc2cccc(Br)c2)c1	-	-	47	-	-	.	54
O=C(CNC(=O)c1ccco1)OCc1ccccc1Cl	-	-	-	-	-	-	.
Fc1ccc(NCc2ccccc2F)cc1Cl	-	-	41	-	-	-	-	ATG4B conf=69
O=C(Nc1nc(COc2ccccc2)cs1)c1ccccc1F	-	-	54	-	-	-	-
Cc1cccc(CNc2ncnc3ccc(-c4ccccc4Cl)cc23)c1	-	-	51	-	-	.	52
COC(=O)C1=C(C)NC(C)=C(C(=O)O[C@@H]2CCCN(Cc3ccccc3)C2)[C@@H]1c1cccc([N+](=O)[O-])c1	-	-	-	-	-	.	.
Cc1cc(OC(=O)c2cccs2)ccc1C(C)C	-	-	42	-	-	-	-	ATG4B conf=49
O=C(COC(=O)c1cccnc1)Nc1cccc2ccccc12	-	-	-	-	-	-	.
NC(=O)CSc1nc2ccc([N+](=O)[O-])cc2[nH]1	-	-	42	-	-	-	-	ATG4B conf=69
O=C(NCc1ccc(F)cc1)c1ccccc1OCc1ccccc1	-	-	47	-	-	-	52
CC(C)CCn1c(=O)c2ccccc2c2ccccc2c1=O	-	-	64	.	-	-	71
Cc1nn(C(C)C(=O)NC(C)CCc2ccccc2)c(=O)c2cc3occc3n12 (stereo not drawn)	-	-	-	-	-	-	.
O=C(NC1CCCCC1)N(CCN1CCOCC1)Cc1cc2cc3c(cc2[nH]c1=O)OCCO3	-	-	-	-	-	.	.
CN(c1ccccc1C(=O)NC1CCCCC1)S(=O)(=O)c1ccccc1	-	.	-	-	-	-	.
Cc1ccc(-c2nc(N)n(S(=O)(=O)c3ccc(C)cc3)n2)cc1	-	-	-	-	-	-	.
